Screens from PubChem BioAssay.
TTR transcr act: TTR transcription activators in neuroblastoma reporter cells, primary screen, cell-based, luminescence, SH-SY5Y, TTR promoter Gaussia luciferase | 100% = recombinant luciferase protein wells | activation, % at 16.7 µM | 92,000 compounds, 1.3% hits | AID 1117267, 2014;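 active = activation above the mean of all tested compounds plus 3 SD, cut at about 9.5% in these data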;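 also: cells exposed to compounds for one day before reading; 0% = median of all test compound wells on the plate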
TTR inh HuH7: TTR promoter reporter inhibitors in hepatoma cells, counter-screen for TTR transcription activator project, cell-based, luminescence, HuH7 hepatoma; HuH7 TTR promoter-Gaussia luciferase reporter; 1,100 compounds, 4% hits; inhibition, % at 16.7 µM; AID 1117279, 2014; shares compounds with TTR transcr act;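 active = average inhibition above the solvent-only control wells' mean plus 3 SD, cut at about 15% in these data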;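 also: 0% = cells with DMSO only and 100% = cells with inhibitor control FD; inhibitors lower well luminescence so higher value means more inhibition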
TTR act confirm: TTR transcription activators, retest, confirmation, cell-based, luminescence, SH-SY5Y, triplicate | shares compounds with TTR transcr act | SHSY5Y TTR promoter Gaussia luciferase; 100% = purified Lucia enzyme wells, no cells | activation, % at 16.7 µM | 1,100 tested, under 10 active;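 active = mean activation above a set limit taken from the earlier primary screen, cut at about 11% in these data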;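 also: 0% = DMSO-treated cells and 100% = recombinant Lucia luciferase without cells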
Active calls of the source: *. Only a selection was taken, and hits are over-represented in it overall.

SMILES	TTR transcr act	others
CC(O)(c1ccccc1)c1nc(-c2cccc(C(=O)O)c2)cs1 (configuration not stated)	1.1
COC(=O)CN(c1ccc(C(C)C)cc1)S(=O)(=O)c1c(C)[nH]c(=O)[nH]c1=O	2.8
O=C1CCC[C@H]2C[C@H](NCc3ccc(Cl)c(C(F)(F)F)c3)CC[C@]23CCCN13	-0.8
COc1ccc(-n2cnnc2SCC(=O)NCc2cccs2)cc1	2.7
COc1cccc(S(=O)(=O)N(C)C[C@@H]2OCc3cn(nn3)CCCC(=O)N([C@@H](C)CO)C[C@H]2C)c1	11.4*	TTR inh HuH7=-7.5;TTR act confirm=0.6
Cc1ccc(NC(=O)C2CC3CCC2C3)c(Br)c1 (configuration not stated)	2.4
COc1ccc2c(c1)/C(=N/OC(=O)c1cccs1)CCC2	0.5
COc1ccc(NC(=O)CSCC(=O)Nc2ccc(S(=O)(=O)N3CCCC3)cc2)cc1	0.0
